Assay results: PubChem BioAssay (Tox21)
Inconclusive results are not listed. A call without a number means that no potency is given here. The source made the active and inactive calls. The call rests on the fitted dose curve. Peptide text beside a SMILES is read from it.

Assay: p53 small molecule agonists, cell-based qHTS assay with human liver microsomes (AID 1963577);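 further: p53 response element beta-lactamase reporter cells with liver microsomes plus NADPH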
Outline: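 p53RE-bla cells, 4,000/well, compound added after 5 h, with human liver microsomes 0.5 mg/mL and NADPH 0.5 mg/mL final; 16 h at 37 C, then LiveBLAzer 2 h RT, fluorescence.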

CCCCCCC(C)O (stereo not drawn)
Potency: inactive

COc1ccc(Cl)cc1C(=O)NCCc1ccc(S(=O)(=O)NC(=O)NC2CCCCC2)cc1
Potency: inactive

C1CNCCN1
Potency: inactive

CCCCC(CC)COC(=O)c1ccc(N(C)C)cc1 (stereo not drawn)
Potency: inactive

Nc1nc2ccccc2[nH]1
Potency: inactive

Nc1nc2ncc(CNc3ccc(C(=O)N[C@@H](CCC(=O)O)C(=O)O)cc3)nc2c(=O)[nH]1
Potency: inactive

ClC/C=C/CCl
Potency: inactive

C[C@H]1C[C@@H]2[C@H]([C@@H](O)C[C@@]3(C)[C@H]2CC[C@]3(O)C(=O)CO)[C@@]2(C)C=CC(=O)C=C12
Potency: inactive

Cc1c(N(C)CS(=O)(=O)O)c(=O)n(-c2ccccc2)n1C
Potency: inactive

Cc1cccc(O)c1C
Potency: inactive

CCCCCCCCOc1ccc(C(=O)c2ccccc2)c(O)c1
Potency: inactive

NNc1ccc(C(=O)O)cc1
Potency: inactive

CC(C)OB(OC(C)C)OC(C)C
Potency: inactive

CC(C)CC(C)CC(O)CC(C)C (stereo not drawn)
Potency: inactive

O=C(OCCOCCOC(=O)c1ccccc1)c1ccccc1
Potency: inactive

O=C1O[C@H]([C@H](O)CO)C(O)=C1O
Potency: inactive

O=C(O)Cc1c[nH]c2ccccc12
Potency: inactive

Cc1ccc(C)c(O)c1C
Potency: inactive

C=C(C)C(=O)OCCC[Si](OC)(OC)OC
Potency: inactive

Cc1cc(C(C)(C)C)c(O)c(C(C)(C)C)c1
Potency: inactive

CCOC(=O)c1ccc(O)cc1
Potency: inactive

Cc1cc(=O)[nH]c(C(C)C)n1
Potency: inactive

Cc1ccc(C)c(O)c1
Potency: inactive

Clc1ccccn1
Potency: inactive

CC(CCl)OP(=O)(OC(C)CCl)OC(C)CCl (stereo not drawn)
Potency: inactive

CCCCN(CCCC)CCCC
Potency: inactive

CCCCCCCCCCCCCCCC(=O)O
Potency: inactive

CC(C)(C)NC(=O)[C@H]1CC[C@H]2[C@@H]3CC[C@H]4NC(=O)C=C[C@]4(C)[C@H]3CC[C@]12C
Potency: inactive

Cc1cc(Cc2cc(C)cc(C(C)(C)C)c2O)c(O)c(C(C)(C)C)c1
Potency: inactive

OC[C@@H](O)[C@@H](O[C@@H]1O[C@H](CO)[C@H](O)[C@H](O)[C@H]1O)[C@H](O)[C@@H](O)CO
Potency: inactive

CC(C)=CCC/C(C)=C/CO
Potency: inactive

CNC[C@H](O)[C@@H](O)[C@H](O)[C@H](O)CO
Potency: inactive

C#CCN(C)Cc1ccccc1
Potency: inactive

O=c1[nH]nnc2ccccc12
Potency: inactive

NC(N)=NC(N)=NCCc1ccccc1
Potency: inactive

O=C(OCC1CCC2OC2C1)C1CCC2OC2C1 (stereo not drawn)
Potency: inactive

CC(C)CC(=O)CC(C)C
Potency: inactive

CC(=O)CC/C=C(\C)CCC=C(C)C
Potency: inactive

O=C(O)c1ccc(O)cc1
Potency: inactive

C[C@](N)(Cc1ccc(O)c(O)c1)C(=O)O
Potency: inactive

CCCOC(=O)c1ccccc1
Potency: inactive

COC(=O)[C@H](Cc1ccccc1)NC(=O)[C@@H](N)CC(=O)O (H-Asp-Phe-OMe)
Potency: inactive

CCCCCCCCCCCCCCCC(=O)OC(C)C
Potency: inactive

NCCS(=O)(=O)O
Potency: inactive

COc1ccc2[nH]cc(CCNC(C)=O)c2c1
Potency: inactive

CC(=O)CC(C)(C)O
Potency: inactive

Fc1ccc(Br)cc1
Potency: inactive

C=C(C)CNCC
Potency: inactive

O=C(O)c1ccccc1C(=O)O
Potency: inactive

Cc1nnc(NS(=O)(=O)c2ccc(N)cc2)s1
Potency: inactive

O=C(O)CCCCC1CCSS1 (stereo not drawn)
Potency: inactive

CCCCCCCCCCC(CO)CCCCCCCC (stereo not drawn)
Potency: inactive

CC(=O)Oc1ccc(C(c2ccc(OC(C)=O)cc2)c2ccccn2)cc1
Potency: inactive
